# About 79,000 compounds went through this panel and 15% of them were active in at least one assay; those are over-represented in the sample as a whole. Values without a mark were called inactive. Calls of active or inactive are those of the source. Rule as the data show it: active = growth inhibition above about 70%; inactive = the rest.
# Columns and labels:
# [1] = NCI Yeast Anticancer Drug Screen. Data for the rad52 strain (AID 147);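 also: 0% = growth of vehicle-treated control cultures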; conditions: S. cerevisiae rad52 mutant growth inhibition, stronger effect = higher value
# Procedure, shortened: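 Here a repair-compromised yeast strain receives each compound; its growth is then quantified and normalised to vehicle-only controls.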
# [2] = NCI Yeast Anticancer Drug Screen. Data for the wt1 strain (AID 149);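 also: 0% = growth of vehicle-treated wt1 cultures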; conditions: S. cerevisiae wt1 strain (SPY 50644) growth inhibition, stronger effect = higher value
# Procedure, shortened: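 Compounds are added to wt1 yeast cultures. Growth is then measured. Inhibition is expressed relative to vehicle-treated controls.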
# [3] = NCI Yeast Anticancer Drug Screen. Data for the rad50EPP+ strain (AID 151);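 also: 0% = growth of vehicle-treated control cultures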; conditions: S. cerevisiae rad50 mutant strain, stronger effect = higher value
# Procedure, shortened: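 Read-out is yeast growth inhibition relative to vehicle; cells used were the rad50EPP+ strain.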
# [4] = NCI Yeast Anticancer Drug Screen. Data for the mgt1 strain (AID 153); conditions: S. cerevisiae mgt1 mutant growth inhibition, stronger effect = higher value
# Procedure, shortened: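 Measured: inhibition of mgt1 yeast growth by compound, normalized to vehicle-treated cultures.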
# [5] = NCI Yeast Anticancer Drug Screen. Data for the rad50 strain (AID 155);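 also: 0% = growth of vehicle-only cultures of the same strain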; conditions: S. cerevisiae rad50 strain growth inhibition, stronger effect = higher value
# Procedure, shortened: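 Inhibition values express reduced yeast growth in compound-treated cultures relative to vehicle-treated controls.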
# [6] = NCI Yeast Anticancer Drug Screen. Data for the mec2-1 strain (AID 157); conditions: S. cerevisiae mec2-1 strain, stronger effect = higher value
# Procedure, shortened: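 Using mec2-1 yeast: add compound, measure growth, express inhibition versus vehicle-treated cultures.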
# [7] = NCI Yeast Anticancer Drug Screen. Data for the rad14 strain (AID 159);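 also: 0% = growth of vehicle-treated control cultures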; conditions: S. cerevisiae rad14 strain growth inhibition, stronger effect = higher value
# Procedure, shortened: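 A mutant yeast strain defective in DNA damage repair is treated with compound; inhibition of its growth is scored against untreated, vehicle-exposed cultures.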
# [8] = NCI Yeast Anticancer Drug Screen. Data for the sgs1 mgt1 strain (AID 161);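 also: 0% = growth of cultures given vehicle only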; conditions: S. cerevisiae sgs1 mgt1 strain, stronger effect = higher value
# Procedure, shortened: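 Compounds are added to genetically altered yeast, and growth is compared with cultures given vehicle alone to give percent inhibition.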
# [9] = NCI Yeast Anticancer Drug Screen. Data for the CLN2oe strain (AID 163);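 also: 0% = growth of vehicle-only control cultures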; conditions: S. cerevisiae CLN2oe strain, stronger effect = higher value
# Procedure, shortened: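 Whole-cell yeast growth assay. A strain engineered for altered cell-cycle control received compound, and inhibition relative to vehicle-treated cultures was recorded.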
# [10] = NCI Yeast Anticancer Drug Screen. Data for the cln2 rad14 strain (AID 165);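 also: 0% = growth equal to vehicle treated cultures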; conditions: S. cerevisiae cln2 rad14 strain, stronger effect = higher value
# Procedure, shortened: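 Yeast strain cln2 rad14, bearing defects in cell cycle control and DNA repair, serves as the test system; values reflect growth inhibition compared with vehicle.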
# [11] = NCI Yeast Anticancer Drug Screen. Data for the bub3 strain (AID 167); conditions: S. cerevisiae bub3 mutant strain, stronger effect = higher value
# Procedure, shortened: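 Steps: expose the mutant yeast strain to compound; grow alongside vehicle-treated cultures; measure growth; express inhibition against the vehicle cultures.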
# [12] = NCI Yeast Anticancer Drug Screen. Data for the wt2 strain (AID 169);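 also: 0% = growth of vehicle-treated yeast cultures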; conditions: S. cerevisiae wt2 strain growth inhibition, stronger effect = higher value
# Procedure, shortened: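 Treated yeast vs. vehicle-treated yeast: growth inhibition determined.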
# [13] = NCI Yeast Anticancer Drug Screen. Data for the mlh1 strain (AID 171);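 also: 0% = growth of vehicle-treated control cultures of the same strain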; conditions: S. cerevisiae mlh1 strain growth inhibition, stronger effect = higher value
# Procedure, shortened: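 A yeast strain with a defined genetic lesion serves as the test organism. Cultures receive compound or vehicle, and growth is measured.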
# [14] = NCI Yeast Anticancer Drug Screen. Data for the mlh1 rad18 strain (AID 175); conditions: S. cerevisiae mlh1 rad18 strain growth inhibition, stronger effect = higher value
# Procedure, shortened: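 Steps: expose repair-defective yeast to compound; measure growth; express inhibition against vehicle-treated controls.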
# [15] = NCI Yeast Anticancer Drug Screen. Data for the rad18 strain (AID 177); conditions: S. cerevisiae rad18 mutant growth inhibition, stronger effect = higher value
# Procedure, shortened: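 Measured value is growth inhibition of a yeast strain bearing a DNA repair alteration, referenced to vehicle-treated cells.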
# [16] = at 5.0 µM (retest, dose inferred, filed as 0.5)
# [17] = at 50.0 µM (retest, dose inferred, filed as 5.0)
compound,measurement,setting,value
Cc1cccc2c(C(O)CBr)cc(-c3ccc(Cl)cc3)nc12 (stereo not drawn),growth inhibition,[1]; at 1.2 µM,0%
same,growth inhibition,[1]; at 3.7 µM,20%
same,growth inhibition,[1]; at 11.0 µM,98% (active)
same,growth inhibition,[1]; at 33.0 µM,96% (active)
same,growth inhibition,[1]; at 100.0 µM,87% (active)
same,growth inhibition,[2]; at 1.2 µM,-3%
same,growth inhibition,[2]; at 3.7 µM,-5%
same,growth inhibition,[2]; at 11.0 µM,98% (active)
same,growth inhibition,[2]; at 33.0 µM,97% (active)
same,growth inhibition,[2]; at 100.0 µM,91% (active)
same,growth inhibition,[3]; at 1.2 µM,1%
same,growth inhibition,[3]; at 3.7 µM,10%
same,growth inhibition,[3]; at 11.0 µM,32%
same,growth inhibition,[3]; at 33.0 µM,40%
same,growth inhibition,[3]; at 100.0 µM,54%
same,growth inhibition,[4]; at 1.2 µM,-2%
same,growth inhibition,[4]; at 3.7 µM,-1%
same,growth inhibition,[4]; at 11.0 µM,98% (active)
same,growth inhibition,[4]; at 33.0 µM,97% (active)
same,growth inhibition,[4]; at 100.0 µM,92% (active)
same,growth inhibition,[5]; at 1.2 µM,0%
same,growth inhibition,[5]; at 3.7 µM,11%
same,growth inhibition,[5]; [16],3%
same,growth inhibition,[5]; at 11.0 µM,98% (active)
same,growth inhibition,[5]; at 33.0 µM,96% (active)
same,growth inhibition,[5]; [17],93% (active)
same,growth inhibition,[5]; at 50.0 µM,93.8% (active)
same,growth inhibition,[5]; at 100.0 µM,88% (active)
same,growth inhibition,[6]; at 1.2 µM,0%
same,growth inhibition,[6]; at 3.7 µM,4%
same,growth inhibition,[6]; [16],1%
same,growth inhibition,[6]; at 11.0 µM,99% (active)
same,growth inhibition,[6]; at 33.0 µM,97% (active)
same,growth inhibition,[6]; [17],96% (active)
same,growth inhibition,[6]; at 50.0 µM,96.1% (active)
same,growth inhibition,[6]; at 100.0 µM,51%
same,growth inhibition,[7]; at 1.2 µM,-4%
same,growth inhibition,[7]; at 3.7 µM,3%
same,growth inhibition,[7]; at 11.0 µM,99% (active)
same,growth inhibition,[7]; at 33.0 µM,97% (active)
same,growth inhibition,[7]; at 100.0 µM,88% (active)
same,growth inhibition,[8]; [16],3%
same,growth inhibition,[8]; [17],95% (active)
same,growth inhibition,[8]; at 50.0 µM,95.7% (active)
same,growth inhibition,[9]; at 1.2 µM,-2%
same,growth inhibition,[9]; at 3.7 µM,-3%
same,growth inhibition,[9]; at 11.0 µM,98% (active)
same,growth inhibition,[9]; at 33.0 µM,96% (active)
same,growth inhibition,[9]; at 100.0 µM,51%
same,growth inhibition,[10]; [16],-10%
same,growth inhibition,[10]; [17],95% (active)
same,growth inhibition,[10]; at 50.0 µM,92.8% (active)
same,growth inhibition,[11]; at 1.2 µM,0%
same,growth inhibition,[11]; at 3.7 µM,8%
same,growth inhibition,[11]; [16],-1%
same,growth inhibition,[11]; at 11.0 µM,98% (active)
same,growth inhibition,[11]; at 33.0 µM,96% (active)
same,growth inhibition,[11]; [17],96% (active)
same,growth inhibition,[11]; at 50.0 µM,92.5% (active)
same,growth inhibition,[11]; at 100.0 µM,45%
same,growth inhibition,[12]; at 1.2 µM,-4%
same,growth inhibition,[12]; at 3.7 µM,-6%
same,growth inhibition,[12]; at 11.0 µM,98% (active)
same,growth inhibition,[12]; at 33.0 µM,96% (active)
same,growth inhibition,[12]; at 100.0 µM,88% (active)
same,growth inhibition,[13]; at 1.2 µM,-5%
same,growth inhibition,[13]; at 3.7 µM,1%
same,growth inhibition,[13]; at 11.0 µM,98% (active)
same,growth inhibition,[13]; at 33.0 µM,95% (active)
same,growth inhibition,[13]; at 100.0 µM,48%
same,growth inhibition,[14]; [16],1%
same,growth inhibition,[14]; [17],95% (active)
same,growth inhibition,[14]; at 50.0 µM,95.3% (active)
same,growth inhibition,[15]; at 1.2 µM,-3%
same,growth inhibition,[15]; at 3.7 µM,17%
same,growth inhibition,[15]; at 11.0 µM,98% (active)
same,growth inhibition,[15]; at 33.0 µM,95% (active)
same,growth inhibition,[15]; at 100.0 µM,88% (active)
